Paper PMC7862700, “An all-to-all approach to the identification of sequence-specific readers for epigenetic DNA modifications on cytosine”

Tests used:
Experiment in all cases: DAPPL (digital affinity profiling via proximity ligation, sequencing); 10 mM Tris-HCl pH 7.5, 50 mM NaCl, 1 mM DTT, 4% glycerol, room temperature, 30 min; GST-TFs on glutathione beads, 16-mer random dsDNA library, 0.1% formaldehyde crosslink after washing; high values mean tight binding
Conditions in all cases: protein: recombinant; tags: N-terminal GST; dsDNA, one strand shown
ERF = target: T1, ERF (Homo sapiens, UniProt P50548 1-548)
T1 sequence: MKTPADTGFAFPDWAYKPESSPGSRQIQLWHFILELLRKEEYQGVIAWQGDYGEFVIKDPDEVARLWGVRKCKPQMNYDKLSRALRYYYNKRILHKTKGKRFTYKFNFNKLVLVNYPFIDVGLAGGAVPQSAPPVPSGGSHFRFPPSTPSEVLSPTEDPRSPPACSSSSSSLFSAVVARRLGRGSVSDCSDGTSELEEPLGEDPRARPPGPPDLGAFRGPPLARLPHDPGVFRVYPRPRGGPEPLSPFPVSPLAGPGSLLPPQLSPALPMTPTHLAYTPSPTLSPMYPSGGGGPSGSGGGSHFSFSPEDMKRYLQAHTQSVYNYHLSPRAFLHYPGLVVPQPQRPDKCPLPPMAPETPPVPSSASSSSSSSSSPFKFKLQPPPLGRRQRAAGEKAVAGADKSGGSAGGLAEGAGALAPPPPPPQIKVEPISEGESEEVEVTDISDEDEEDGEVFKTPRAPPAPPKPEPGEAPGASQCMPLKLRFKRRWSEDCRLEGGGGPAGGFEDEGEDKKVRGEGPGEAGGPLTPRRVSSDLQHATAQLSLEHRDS
Method in brief: (§1)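 In yeast, human transcription factors were expressed with a GST fusion, then pulled down on glutathione beads and given DNA barcodes. Pooled with a tag-only sample, they were exposed to 200 nmole of a 16-mer random double-stranded DNA library (Tris/NaCl/DTT/glycerol buffer, room temperature, 30 min), washed, crosslinked with 0.1% formaldehyde, proximity-ligated using BsaI/T4 ligase for 1 h at 37 °C, PCR-amplified and read on an Illumina NextSeq500. Each hexamer's frequency of reads for a factor, divided by the matching frequency for the tag-only sample, gives the binding signal.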

ETV3L = target: T2, ETV3L (Homo sapiens, UniProt Q6ZN32 1-361)
T2 sequence: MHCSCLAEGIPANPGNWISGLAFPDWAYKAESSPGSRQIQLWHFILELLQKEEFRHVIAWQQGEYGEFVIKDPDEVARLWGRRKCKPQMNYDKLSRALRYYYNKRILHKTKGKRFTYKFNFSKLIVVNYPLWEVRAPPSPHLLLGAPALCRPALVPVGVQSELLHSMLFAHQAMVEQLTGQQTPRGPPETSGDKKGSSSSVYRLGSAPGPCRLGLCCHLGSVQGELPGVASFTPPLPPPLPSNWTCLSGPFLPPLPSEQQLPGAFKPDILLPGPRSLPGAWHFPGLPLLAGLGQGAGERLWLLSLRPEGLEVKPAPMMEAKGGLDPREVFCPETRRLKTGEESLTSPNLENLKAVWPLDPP
Method in brief: as §1

ETS2 = target: T3, ETS2 (Homo sapiens, UniProt P15036 1-469)
T3 sequence: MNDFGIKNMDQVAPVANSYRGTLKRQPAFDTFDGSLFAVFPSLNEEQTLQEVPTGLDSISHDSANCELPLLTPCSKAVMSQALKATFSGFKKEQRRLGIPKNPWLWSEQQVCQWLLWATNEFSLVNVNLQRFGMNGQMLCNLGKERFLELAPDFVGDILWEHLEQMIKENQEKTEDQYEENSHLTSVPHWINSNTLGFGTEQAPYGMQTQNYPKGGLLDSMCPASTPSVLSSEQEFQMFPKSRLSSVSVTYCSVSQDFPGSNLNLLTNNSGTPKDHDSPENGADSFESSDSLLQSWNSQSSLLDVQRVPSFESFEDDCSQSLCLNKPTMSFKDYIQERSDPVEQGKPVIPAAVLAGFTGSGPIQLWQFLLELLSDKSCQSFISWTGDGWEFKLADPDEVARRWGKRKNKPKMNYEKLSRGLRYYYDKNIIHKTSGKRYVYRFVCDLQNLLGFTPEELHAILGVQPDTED
Method in brief: as §1

SPDEF = target: T4, SPDEF (Homo sapiens, UniProt O95238 1-335)
T4 sequence: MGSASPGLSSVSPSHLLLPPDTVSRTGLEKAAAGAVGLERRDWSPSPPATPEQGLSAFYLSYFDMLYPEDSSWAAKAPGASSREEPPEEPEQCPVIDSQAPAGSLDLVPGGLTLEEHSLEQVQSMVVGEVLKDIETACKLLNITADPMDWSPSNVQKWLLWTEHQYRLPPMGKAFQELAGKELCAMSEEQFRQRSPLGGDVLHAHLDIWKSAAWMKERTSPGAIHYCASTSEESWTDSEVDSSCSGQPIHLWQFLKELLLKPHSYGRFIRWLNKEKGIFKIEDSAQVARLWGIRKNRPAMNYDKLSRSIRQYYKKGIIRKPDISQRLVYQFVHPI
Method in brief: as §1

ETV7 = target: T5, ETV7 (Homo sapiens, UniProt Q9Y603 1-341)
T5 sequence: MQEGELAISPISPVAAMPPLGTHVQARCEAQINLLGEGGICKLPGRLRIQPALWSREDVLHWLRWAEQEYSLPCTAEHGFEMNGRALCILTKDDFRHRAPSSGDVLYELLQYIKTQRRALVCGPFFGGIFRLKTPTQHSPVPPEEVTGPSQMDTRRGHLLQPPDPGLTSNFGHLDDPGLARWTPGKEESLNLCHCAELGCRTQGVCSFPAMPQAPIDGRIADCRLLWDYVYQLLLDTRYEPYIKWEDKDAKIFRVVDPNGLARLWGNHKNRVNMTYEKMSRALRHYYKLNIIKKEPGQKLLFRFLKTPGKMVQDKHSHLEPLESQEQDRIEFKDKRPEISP
Method in brief: as §1

ELF5 = target: T6, ELF5 (Homo sapiens, UniProt Q9UKW6-2 1-255)
T6 sequence: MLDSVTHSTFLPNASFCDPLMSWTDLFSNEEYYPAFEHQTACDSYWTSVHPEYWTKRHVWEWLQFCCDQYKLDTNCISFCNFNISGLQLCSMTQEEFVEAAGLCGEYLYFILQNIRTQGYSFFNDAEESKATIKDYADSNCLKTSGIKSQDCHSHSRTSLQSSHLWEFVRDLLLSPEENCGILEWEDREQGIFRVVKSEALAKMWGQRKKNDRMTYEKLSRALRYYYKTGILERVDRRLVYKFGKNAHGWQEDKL
Method in brief: as §1

ETV3 = target: T7, ETV3 (Homo sapiens, UniProt P41162-2 1-143)
T7 sequence: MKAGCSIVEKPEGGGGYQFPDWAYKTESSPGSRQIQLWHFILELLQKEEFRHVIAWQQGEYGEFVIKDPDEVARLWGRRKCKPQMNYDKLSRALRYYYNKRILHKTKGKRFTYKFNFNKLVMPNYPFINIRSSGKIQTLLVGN
Method in brief: as §1

ETV6 = ETV6 (Homo sapiens, UniProt P41212 1-452)
Method in brief: as §1

Chain of ETV6 (P41212 whole entry): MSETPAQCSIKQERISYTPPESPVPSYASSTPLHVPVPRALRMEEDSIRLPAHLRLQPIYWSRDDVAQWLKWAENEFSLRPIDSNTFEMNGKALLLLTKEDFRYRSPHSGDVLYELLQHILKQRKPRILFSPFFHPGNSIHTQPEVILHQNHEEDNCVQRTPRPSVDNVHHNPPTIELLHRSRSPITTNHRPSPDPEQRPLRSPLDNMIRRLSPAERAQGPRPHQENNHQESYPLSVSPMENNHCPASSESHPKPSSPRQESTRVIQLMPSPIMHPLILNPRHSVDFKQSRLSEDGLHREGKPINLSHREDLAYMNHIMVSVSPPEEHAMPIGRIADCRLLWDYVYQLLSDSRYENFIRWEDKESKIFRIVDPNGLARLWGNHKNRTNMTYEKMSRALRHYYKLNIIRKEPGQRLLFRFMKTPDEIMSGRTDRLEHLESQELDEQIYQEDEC

Row | Sequence | binding signal (ERF) | binding signal (ETV3L) | binding signal (ETS2) | binding signal (SPDEF) | binding signal (ETV7) | binding signal (ELF5) | binding signal (ETV3) | binding signal (ETV6)
1 | GTATTA | 1.24 fold enrichment (6-mer frequency, TF over GST control) | 1.04 fold enrichment (6-mer frequency, TF over GST control) | 1.07 fold enrichment (6-mer frequency, TF over GST control) | 1.17 fold enrichment (6-mer frequency, TF over GST control) | 1.05 fold enrichment (6-mer frequency, TF over GST control) | 1.02 fold enrichment (6-mer frequency, TF over GST control) | 1.14 fold enrichment (6-mer frequency, TF over GST control) | 1.16 fold enrichment (6-mer frequency, TF over GST control)
2 | TCGCTT | 1.21 fold enrichment (6-mer frequency, TF over GST control) | 1.24 fold enrichment (6-mer frequency, TF over GST control) | 1.34 fold enrichment (6-mer frequency, TF over GST control) | 1.18 fold enrichment (6-mer frequency, TF over GST control) | 1.29 fold enrichment (6-mer frequency, TF over GST control) | 1.21 fold enrichment (6-mer frequency, TF over GST control) | 1.24 fold enrichment (6-mer frequency, TF over GST control) | 1.22 fold enrichment (6-mer frequency, TF over GST control)
3 | TCCCAC | 1.5 fold enrichment (6-mer frequency, TF over GST control) | 1.31 fold enrichment (6-mer frequency, TF over GST control) | 1.23 fold enrichment (6-mer frequency, TF over GST control) | 1.33 fold enrichment (6-mer frequency, TF over GST control) | 1.41 fold enrichment (6-mer frequency, TF over GST control) | 1.47 fold enrichment (6-mer frequency, TF over GST control) | 1.24 fold enrichment (6-mer frequency, TF over GST control) | 1.4 fold enrichment (6-mer frequency, TF over GST control)
4 | CGCCCT | 1.37 fold enrichment (6-mer frequency, TF over GST control) | 1.34 fold enrichment (6-mer frequency, TF over GST control) | 1.38 fold enrichment (6-mer frequency, TF over GST control) | 1.31 fold enrichment (6-mer frequency, TF over GST control) | 1.51 fold enrichment (6-mer frequency, TF over GST control) | 1.22 fold enrichment (6-mer frequency, TF over GST control) | 1.34 fold enrichment (6-mer frequency, TF over GST control) | 1.31 fold enrichment (6-mer frequency, TF over GST control)
5 | CTTAAC | 1.3 fold enrichment (6-mer frequency, TF over GST control) | 1.22 fold enrichment (6-mer frequency, TF over GST control) | 1.3 fold enrichment (6-mer frequency, TF over GST control) | 1.36 fold enrichment (6-mer frequency, TF over GST control) | 1.29 fold enrichment (6-mer frequency, TF over GST control) | 1.31 fold enrichment (6-mer frequency, TF over GST control) | 1.3 fold enrichment (6-mer frequency, TF over GST control) | 1.29 fold enrichment (6-mer frequency, TF over GST control)
6 | TAACTA | 1.38 fold enrichment (6-mer frequency, TF over GST control) | 1.21 fold enrichment (6-mer frequency, TF over GST control) | 1.4 fold enrichment (6-mer frequency, TF over GST control) | 1.26 fold enrichment (6-mer frequency, TF over GST control) | 1.29 fold enrichment (6-mer frequency, TF over GST control) | 1.3 fold enrichment (6-mer frequency, TF over GST control) | 1.29 fold enrichment (6-mer frequency, TF over GST control) | 1.36 fold enrichment (6-mer frequency, TF over GST control)
7 | TGCTAA | 1.13 fold enrichment (6-mer frequency, TF over GST control) | 1.25 fold enrichment (6-mer frequency, TF over GST control) | 1.34 fold enrichment (6-mer frequency, TF over GST control) | 1.32 fold enrichment (6-mer frequency, TF over GST control) | 1.28 fold enrichment (6-mer frequency, TF over GST control) | 1.25 fold enrichment (6-mer frequency, TF over GST control) | 1.22 fold enrichment (6-mer frequency, TF over GST control) | 1.29 fold enrichment (6-mer frequency, TF over GST control)
8 | AACTCT | 1.33 fold enrichment (6-mer frequency, TF over GST control) | 1.27 fold enrichment (6-mer frequency, TF over GST control) | 1.32 fold enrichment (6-mer frequency, TF over GST control) | 1.35 fold enrichment (6-mer frequency, TF over GST control) | 1.24 fold enrichment (6-mer frequency, TF over GST control) | 1.35 fold enrichment (6-mer frequency, TF over GST control) | 1.34 fold enrichment (6-mer frequency, TF over GST control) | 1.33 fold enrichment (6-mer frequency, TF over GST control)
